Measured values as given in PubChem BioAssay (NCI).
About 79,000 compounds went through this panel and 15% of them were active in at least one assay; those are over-represented in the sample as a whole. Activity calls are given as the source filed them. Cut-off read from the data, not from the text of the source: active = growth inhibition above about 70%; inactive = the rest.

Columns and labels:
[1] = NCI Yeast Anticancer Drug Screen. Data for the rad50 strain (AID 155);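 note: 0% = growth of vehicle-only cultures of the same strain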; conditions: S. cerevisiae rad50 strain growth inhibition; at 50.0 µM; stronger effect = higher value
Method in brief: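 Cells are treated with compound, grown, and their growth is then scored against vehicle-only cultures of the same repair-deficient yeast strain.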

[2] = NCI Yeast Anticancer Drug Screen. Data for the mec2-1 strain (AID 157); conditions: S. cerevisiae mec2-1 strain, at 50.0 µM, stronger effect = higher value
Method in brief: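 Yeast mec2-1 mutant treated with compound. Readout: growth inhibition vs vehicle controls.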

[3] = NCI Yeast Anticancer Drug Screen. Data for the sgs1 mgt1 strain (AID 161);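 note: 0% = growth of cultures given vehicle only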; conditions: S. cerevisiae sgs1 mgt1 strain, at 50.0 µM, stronger effect = higher value
Method in brief: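 Inhibition of yeast growth, normalised to vehicle-treated controls, is reported for a strain bearing genetic alterations in DNA damage repair.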

[4] = NCI Yeast Anticancer Drug Screen. Data for the cln2 rad14 strain (AID 165);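 note: 0% = growth equal to vehicle treated cultures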; conditions: S. cerevisiae cln2 rad14 strain, at 50.0 µM, stronger effect = higher value
Method in brief: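 cln2 rad14 yeast strain; compound exposure; growth inhibition read vs vehicle controls.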

[5] = NCI Yeast Anticancer Drug Screen. Data for the bub3 strain (AID 167); conditions: S. cerevisiae bub3 mutant strain, at 50.0 µM, stronger effect = higher value
Method in brief: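 Part of a panel of yeast mutants defective in DNA damage repair or cell cycle regulation. Each strain is grown with compound, and inhibition is calculated relative to solvent-treated cultures.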

[6] = NCI Yeast Anticancer Drug Screen. Data for the mlh1 rad18 strain (AID 175); conditions: S. cerevisiae mlh1 rad18 strain growth inhibition; at 50.0 µM; stronger effect = higher value
Method in brief: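 Yeast w/ defined DNA-repair lesions; compound exposure; growth vs vehicle controls → % inhibition.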

Measured: growth inhibition

CC(C)(C)c1ccc(O)c(C(c2cc(C(C)(C)C)ccc2O)c2cc(C(C)(C)C)ccc2O)c1
active: [1] 97.2% | [2] 98.7% | [3] 98% | [4] 97.6% | [5] 96.5% | [6] 96.8%

CC1(C)OC2OC(COC(=O)c3ccc([N+](=O)[O-])cc3)C3OC(C)(C)OC3C2O1 (stereo unspecified)
inactive: [1] -13.6% | [2] -8.45% | [3] -8.85% | [4] -28.1% | [5] 0.85% | [6] -25.4%

COc1cc(CNC(=S)CCCCCCCCCCC(C)C)ccc1O
inactive: [1] -20.1% | [2] -23.6% | [3] -4.5% | [4] -26.4% | [5] 15.2% | [6] -21.4%

Cn1c2ccccc2c2c(-c3ccccc3)cc3c(c21)C(=O)C=CC3=O
inactive: [1] -15.3% | [2] -10.6% | [3] 3.8% | [4] 16.2% | [5] -25.9% | [6] 7.95%

CSc1nnc(COc2ccc(Cl)cc2)o1
inactive: [1] 22.3% | [2] 5.75% | [3] 26.1% | [4] 29.4% | [5] 12.8% | [6] 20.7%

Cc1nnsc1-c1nc2ccccc2[nH]1
inactive: [1] 22.2% | [2] 1.95% | [3] 9.35% | [4] 20.1% | [5] 32.5% | [6] 38.4%

Nc1ccc(/C=C\C(=O)c2ccccc2)cc1
inactive: [1] 16.4% | [2] 1.05% | [3] 12.1% | [4] 12.6% | [5] 4.25% | [6] 17.4%

CC(/C=N/NC1=NCCCCN1)=N\NC1=NCCCCN1
inactive: [1] -4.95% | [2] -16% | [3] -15.6% | [4] 8.8% | [5] -10.6% | [6] -16.4%

CCOC(=O)C1Cc2ccccc2OC1=O (stereo unspecified)
inactive: [1] -9.4% | [2] -15.2% | [3] 20.4% | [4] 12.8% | [5] 9.55% | [6] 3.85%

C[N+]1(CCC[N+]2(C)CCC3(CCCCC3)CC2)CCOCC1
inactive: [1] 18.6% | [2] -0.05% | [3] 11.2% | [4] -4.8% | [5] -1.55% | [6] 16.8%

O=C(O)C1=C(C(=O)O)C2CCCC3C4CCCCC4N(N1)C23 (stereo unspecified)
inactive: [1] 20.1% | [2] -13.9% | [3] -20.4% | [4] 3.9% | [5] 1.15% | [6] 22.9%

c1ccc(C[P+]2(c3ccccc3)c3ccccc3-c3ccccc32)cc1
inactive: [1] -25.9% | [2] -8% | [3] -11.2% | [4] 4.15% | [5] -6.6% | [6] -38.2%

CC(=O)OC1C=CCC2C(=O)C3=C(C(=O)c4ccccc4C3=O)C(=O)C12 (stereo unspecified)
inactive: [2] 21.3% | [3] 28% | [4] 36.6% | [5] 65% | [6] 33.2%
active: [1] 72.6%

CC1CCCC2C(=O)OC(=O)C12 (stereo unspecified)
inactive: [1] -5.3% | [2] -9.6% | [3] -13.1% | [4] -60.6% | [5] -21.1% | [6] -11.4%

CC(=O)Nc1c(C)cc(C)cc1[N+](=O)[O-]
inactive: [1] 8.05% | [2] 7.15% | [3] -12.9% | [4] 2.65% | [5] 6.4% | [6] 22.1%

O=C(N/N=C/C=C/c1ccccc1)NNC(=O)c1cc([N+](=O)[O-])cc([N+](=O)[O-])c1
inactive: [1] 31% | [2] 10.8% | [3] 38.3% | [4] 13.8% | [5] 2.65% | [6] 24.2%

CC(=O)OC(c1ccc2c(c1)OCO2)C(C)(C)C (stereo unspecified)
inactive: [1] 17% | [2] 14.9% | [3] -7.3% | [4] -33.5% | [5] 8.7% | [6] 7.9%

Nc1cc(=O)[nH]c(=S)n1-c1ccccc1
inactive: [1] -7% | [2] 2.5% | [3] -12.2% | [4] -16.1% | [5] -2.5% | [6] -9.65%

CCc1ccc2ccccc2c1N
inactive: [1] 20.6% | [2] 8.05% | [3] 6.1% | [4] -1.65% | [5] -0.3% | [6] 15.1%

O=[N+]([O-])c1ccccc1C=Nc1ccccc1O
inactive: [1] 56.4% | [2] 44.5% | [3] 52.8% | [4] 24.9% | [6] 66%
active: [5] 75%

Cc1cc(Cc2cccc3ccccc23)nc2c1ccc1ccccc12
inactive: [1] 0.85% | [2] -11.2% | [3] 12.2% | [4] 11% | [5] -13.9% | [6] 17.6%

C#CC(C)(C)OCC(O)CCl (stereo unspecified)
inactive: [1] 1.85% | [2] 5.65% | [3] 1.65% | [4] -28.8% | [5] -15.4% | [6] 2.45%

N#CC1C2C1C1C=CC2n2c(=O)n(-c3ccccc3)c(=O)n21 (stereo unspecified)
inactive: [1] 3% | [2] 2.5% | [3] 3.25% | [4] 27.4% | [5] 7.15% | [6] 4.95%

CCOC(=O)/C(O)=C(/C=NC(=S)c1ccncc1)C(=O)OCC
inactive: [1] -28.2% | [2] -29.8% | [3] -15.3% | [4] -6.45% | [5] -13.8% | [6] -31%

C(=Nc1ccccc1)Nc1ccccc1
inactive: [1] 2.85% | [2] 15.1% | [3] 16.4% | [4] 25.9% | [5] -15.4% | [6] -12.8%

CCCCCC/C=N\OC(N)=O
inactive: [1] 12.9% | [2] 15.2% | [3] -4.9% | [4] -12.9% | [5] 3.35% | [6] 11.8%

N#CC(C(=O)CCCC(=O)Nc1ccc(Cl)cc1Cl)c1ccccc1 (stereo unspecified)
inactive: [1] -39% | [2] -13.6% | [3] -6.95% | [4] 13.2% | [5] -16% | [6] -28.1%

BrC1CCC(Br)CC1 (stereo unspecified)
inactive: [1] 7.1% | [2] -11.1% | [3] -8.45% | [4] -12.9% | [5] -2.3% | [6] -9.7%

CN(C)c1ccc(/C=C(\C#N)c2nc(-c3cc4ccccc4oc3=O)cs2)cc1
inactive: [1] -2.45% | [2] -13.6% | [3] -23% | [4] -4.3% | [5] -35.7% | [6] -63.2%

CC(C)c1ccc2nc3ccc(C(=O)NCCN(C)C)cn3c(=O)c2c1
inactive: [1] -15.8% | [2] -0.25% | [3] -10.4% | [4] 2.65% | [5] -1% | [6] 9%

CCOC(=O)c1ccc(Nc2nc3ccccc3nc2C(=O)OCC)cc1
inactive: [1] -31.8% | [2] -39.1% | [3] -4.95% | [4] -3.7% | [5] 18.4% | [6] -26.9%

COC(=O)CNN
inactive: [1] -6.05% | [2] -19.4% | [3] -14.8% | [4] -25.1% | [5] -7.25% | [6] 7.9%

OC(COc1c2ccccc2nc2ccccc12)CN1CCN(c2ccccc2)CC1 (stereo unspecified)
inactive: [1] 21.9% | [2] -5.45% | [3] 6.5% | [4] 9% | [5] 0.9% | [6] 19.9%

CC(C)C1OCCOCCO1
inactive: [1] 9.45% | [2] -12.1% | [3] -18.5% | [4] -21.5% | [5] -9.4% | [6] 9.45%

COc1cc(C=Nc2ccc(C)c(Cl)c2)ccc1OC(=O)c1ccccc1
inactive: [1] -22.2% | [2] -9.05% | [3] -8.3% | [4] -12.8% | [5] 3.5% | [6] -0.3%

COC1/C=C\OC2(C)Oc3c(C)c(O)c4c(O)c(c5sc(N)nc5c4c3C2=O)NC(=O)/C(C)=C\C=C\C(C)C(O)C(C)C(O)C(C)C(OC(C)=O)C1C (stereo unspecified)
inactive: [1] -2.25% | [2] 16.6% | [3] 4.75% | [4] 14.8% | [5] 22.1% | [6] 10.8%

CN1C(=O)c2ccccc2C(O)(c2ccccc2)C1(O)c1ccccc1 (stereo unspecified)
inactive: [1] -6.3% | [2] -20.9% | [3] -26.7% | [4] 12.2% | [5] -12.2% | [6] -38.9%

Cn1ncc2c(=O)[nH]c(N)nc21
inactive: [1] 6.65% | [2] 31.2% | [3] -19.6% | [4] 1.2% | [5] -3.15% | [6] -5.85%

COC(=O)c1ccccc1NC(=O)c1cc(C(=O)O)c(C(=O)Nc2ccccc2C(=O)OC)cc1C(=O)O
inactive: [1] 0.75% | [2] 10.2% | [3] 4.95% | [4] 4.35% | [5] -3.7% | [6] 23.1%

COc1cc(CCC(=O)NS(=O)(=O)c2ccccc2)cc(OC)c1OC
inactive: [1] 4.2% | [2] 1.9% | [3] -6.75% | [4] -2.85% | [5] -3.85% | [6] 10.2%

CC(=O)NC(Cc1ccccc1)C(=O)Nc1ccc(C)cc1 (stereo unspecified)
inactive: [1] 14.3% | [2] 0.55% | [3] 15.8% | [4] 16.6% | [5] 11.4% | [6] 14.2%
